Measurements from PubChem BioAssay (NCI).
Compounds without any hit were thinned out: in the full panel of roughly 79,000, 15% have a hit. Activity calls are given as the source filed them. Cut-off read from the data, not from the text of the source: active = growth inhibition above about 70%; inactive = the rest.

Legend:
[1] = NCI Yeast Anticancer Drug Screen. Data for the rad50 strain (AID 155);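 note: 0% = growth of vehicle-only cultures of the same strain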; settings: S. cerevisiae rad50 strain growth inhibition, hits give high values
How it was run: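 Yeast carrying a defined DNA repair defect were exposed to test compounds, and growth was compared with vehicle-treated controls to give percent inhibition.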

[2] = NCI Yeast Anticancer Drug Screen. Data for the mec2-1 strain (AID 157); settings: S. cerevisiae mec2-1 strain, hits give high values
How it was run: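 Strain: mec2-1 (DNA repair/cell cycle alteration). Compound exposure, then growth measured; inhibition expressed relative to vehicle.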

[3] = NCI Yeast Anticancer Drug Screen. Data for the sgs1 mgt1 strain (AID 161);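 note: 0% = growth of cultures given vehicle only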; settings: S. cerevisiae sgs1 mgt1 strain, hits give high values
How it was run: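 Mutant yeast exposed to compound; growth scored against vehicle-only wells.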

[4] = NCI Yeast Anticancer Drug Screen. Data for the cln2 rad14 strain (AID 165);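 note: 0% = growth equal to vehicle treated cultures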; settings: S. cerevisiae cln2 rad14 strain, hits give high values
How it was run: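 Compounds are applied to the cln2 rad14 yeast strain, and growth is then compared with that of vehicle-treated cultures to give inhibition.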

[5] = NCI Yeast Anticancer Drug Screen. Data for the bub3 strain (AID 167); settings: S. cerevisiae bub3 mutant strain, hits give high values
How it was run: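 Compounds were applied to a genetically altered yeast strain carrying a cell-cycle control defect. Growth inhibition was scored against vehicle-treated controls.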

[6] = NCI Yeast Anticancer Drug Screen. Data for the mlh1 rad18 strain (AID 175); settings: S. cerevisiae mlh1 rad18 strain growth inhibition, hits give high values
How it was run: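 Read-out is yeast growth inhibition, calculated against vehicle-only controls. The compound was applied to a strain engineered with DNA damage repair alterations.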

[7] = at 5.0 µM (retest, dose inferred, filed as 0.5)
[8] = at 50.0 µM (retest, dose inferred, filed as 5.0)

Measured: growth inhibition

CC(=O)Nc1ccc(O)c(=O)cc1
inactive: [1]; [7] 18% | [2]; [7] 42% | [3]; [7] 27% | [4]; [7] 16% | [4]; at 50.0 µM 20.9% | [5]; [7] 23% | [5]; at 50.0 µM 53.9% | [6]; [7] 19%
active: [1]; [8] 96% | [1]; at 50.0 µM 90.6% | [2]; [8] 97% | [2]; at 50.0 µM 87.5% | [3]; [8] 96% | [3]; at 50.0 µM 96.1% | [4]; [8] 93% | [5]; [8] 93% | [6]; [8] 97% | [6]; at 50.0 µM 97.2%

CCC[C@H]1[C@H](CCC)[C@@]2(OC(=O)C3=C2CCC=C3)[C@]12OC(=O)C1=C2CCC=C1
inactive: [1]; [7] -2% | [2]; [7] 2% | [3]; [7] 3% | [4]; [7] -7% | [5]; [7] 2% | [6]; [7] 1%
active: [1]; [8] 98% | [1]; at 50.0 µM 87.8% | [2]; [8] 99% | [2]; at 50.0 µM 87.4% | [3]; [8] 98% | [3]; at 50.0 µM 92% | [4]; [8] 99% | [4]; at 50.0 µM 91.7% | [5]; [8] 98% | [5]; at 50.0 µM 89% | [6]; [8] 98% | [6]; at 50.0 µM 89.8%

OC(CN1CCC(c2ccccc2)CC1)c1ccc(Br)cc1 (stereo not given)
active: [1]; [8] 74% | [1]; at 50.0 µM 87.7% | [3]; at 50.0 µM 83.2% | [4]; [8] 77% | [4]; at 50.0 µM 76.8% | [5]; [8] 93% | [5]; at 50.0 µM 82.7% | [6]; [7] 80% | [6]; [8] 91% | [6]; at 50.0 µM 80.5%
inactive: [1]; [7] 57% | [2]; [7] 32% | [2]; [8] 53% | [2]; at 50.0 µM 61.2% | [3]; [7] 66% | [3]; [8] 64% | [4]; [7] 64% | [5]; [7] 58%

OC(COc1ccc(Cl)cc1)COc1ccc(Cl)cc1
inactive: [1]; [7] 0% | [2]; [7] -3% | [3]; [7] -3% | [4]; [7] -19% | [5]; [7] -8% | [6]; [7] 0%
active: [1]; [8] 92% | [1]; at 50.0 µM 98.4% | [2]; [8] 91% | [2]; at 50.0 µM 99.4% | [3]; [8] 86% | [3]; at 50.0 µM 99.4% | [4]; [8] 86% | [4]; at 50.0 µM 99% | [5]; [8] 92% | [5]; at 50.0 µM 99.5% | [6]; [8] 93% | [6]; at 50.0 µM 99.3%

Cc1cc(O)c(C)c(C)c1N=Nc1ccccc1
inactive: [1]; [7] -157% | [1]; [8] -58% | [1]; at 50.0 µM 56.4% | [2]; [7] -52% | [2]; [8] -51% | [2]; at 50.0 µM 6.3% | [3]; [7] -68% | [3]; [8] -38% | [3]; at 50.0 µM 58.5% | [4]; [7] -63% | [4]; [8] -81% | [4]; at 50.0 µM 16.8% | [5]; [7] -70% | [5]; [8] -47% | [5]; at 50.0 µM 63.8% | [6]; [7] -124% | [6]; [8] -119%
active: [6]; at 50.0 µM 87.5%

CCCCCCCCN(CCCCCCCC)CC(O)c1cc2c(c3ccccc13)CCCC2 (stereo not given)
active: [1]; [8] 95% | [1]; at 50.0 µM 99.2% | [2]; [8] 96% | [2]; at 50.0 µM 99.4% | [3]; [8] 96% | [3]; at 50.0 µM 99.3% | [4]; [8] 94% | [4]; at 50.0 µM 99.2% | [5]; [8] 95% | [5]; at 50.0 µM 98.8% | [6]; [8] 96% | [6]; at 50.0 µM 98.8%
inactive: [1]; [7] 10% | [2]; [7] 8% | [3]; [7] 25% | [4]; [7] 13% | [5]; [7] 28% | [6]; [7] 11%

NC(=O)c1ccccc1OC(=O)NCCO
inactive: [1]; [7] 6% | [1]; [8] -3% | [1]; at 50.0 µM 3.2% | [2]; [7] -2% | [2]; [8] -5% | [2]; at 50.0 µM -1.7% | [3]; [7] 3% | [3]; [8] 2% | [3]; at 50.0 µM -1.2% | [4]; [7] -1% | [4]; [8] -7% | [4]; at 50.0 µM 35.8% | [5]; [7] -4% | [5]; [8] 3% | [5]; at 50.0 µM 1.7% | [6]; [7] 0% | [6]; [8] 7% | [6]; at 50.0 µM 7.35%

Cc1c(N=Nc2ccc(Br)cc2)c(-c2ccccc2)nn1C(=S)S
active: [1]; at 50.0 µM 88.7% | [2]; at 50.0 µM 88% | [3]; at 50.0 µM 90.5% | [5]; [8] 74% | [5]; at 50.0 µM 86.6% | [6]; at 50.0 µM 92.7%
inactive: [1]; [7] -1% | [1]; [8] 20% | [2]; [7] 2% | [2]; [8] 26% | [3]; [7] 3% | [3]; [8] 45% | [4]; [7] 4% | [4]; [8] 34% | [4]; at 50.0 µM 51.5% | [5]; [7] 3% | [6]; [7] 1% | [6]; [8] 31%

CC(C)(C)C(=O)OC(N)/C=C/c1ccccc1 (stereo not given)
active: [3]; at 50.0 µM 78.8% | [5]; at 50.0 µM 82.7%
inactive: [1]; [7] 21% | [1]; [8] 24% | [1]; at 50.0 µM 1.75% | [2]; [7] 15% | [2]; [8] 16% | [2]; at 50.0 µM -10.2% | [3]; [7] 13% | [3]; [8] -36% | [4]; [7] 14% | [4]; [8] -52% | [4]; at 50.0 µM 36.7% | [5]; [7] 7% | [5]; [8] -24% | [6]; [7] 23% | [6]; [8] 24% | [6]; at 50.0 µM -19.9%

CCCCC(CC)CN1C(=O)C2C3C=CC(C3)C2C1=O (stereo not given)
inactive: [1]; [7] -15% | [1]; [8] -20% | [1]; at 50.0 µM 32.5% | [2]; [7] -9% | [2]; [8] -20% | [2]; at 50.0 µM 19.1% | [3]; [7] -2% | [3]; [8] -9% | [3]; at 50.0 µM 39.2% | [4]; [7] 28% | [4]; [8] -49% | [4]; at 50.0 µM -4.45% | [5]; [7] 3% | [5]; [8] -26% | [5]; at 50.0 µM 39.1% | [6]; [7] -6% | [6]; [8] -15% | [6]; at 50.0 µM 7.15%
